# In PubChem BioAssay AID1159577 (Broad Institute, 2015):
# Among all 1,300 compounds or so, about 240 (18%) were called active. Another 8% or so got no clear call; they are omitted. A selection follows. Entries with a potency or affinity are not part of this list. Unmarked numbers belong to inactive results. No rule for the calls is given here.
# Assay: toxicity to human hepatoma HepG2 cells – cell-based, cherry-picked samples, cytotoxicity control, dose response (AID 1159577);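 also: 0% = neutral control wells and -100% = positive control wells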
# Conditions: HepG2 cytotoxicity counterscreen, plate reader; series mostly up to 19.5 µM; activity change, negative = cytotoxicity: at the top concentration
row,Compound,"activity change, negative = cytotoxicity"
1,CCCC#Cc1cnc2c(c1)C(=O)N([C@@H](C)CO)C[C@H](C)[C@H](CN(C)C(=O)Nc1cccc(F)c1)O2,14.9%
2,C[C@H](CO)N1C[C@H](C)[C@H](CN(C)S(=O)(=O)c2ccccc2)Oc2cc(C#Cc3ccncc3)ccc2S1(=O)=O,5.44%
3,C[C@@H]1CN([C@@H](C)CO)C(=O)c2cccc(NC(=O)c3cnccn3)c2O[C@@H]1CN(C)Cc1ccc(C(F)(F)F)cc1,-10.4%
4,CC(C)(C)S(=O)N1Cc2cc(C(=O)NCc3ccc4c(c3)OCO4)nc(-c3cccc(C#CCC4CCCC4)c3)c2[C@@H]1CCO (some centres not stated),18.7%
5,COc1ccc(-c2ccc([C@@H]3[C@@H](CO)N4C(=O)CN(C(=O)C5CCCC5)C[C@@H]34)cc2)cc1,16.6% [at 18 µM]
6,C[C@@H]1CN([C@@H](C)CO)C(=O)c2cccc(NC(=O)Nc3ccc4c(c3)OCO4)c2O[C@@H]1CN(C)C(=O)Nc1ccc2c(c1)OCO2,-6.12%
7,O=C(c1cccnc1)N1CC2(C1)[C@@H](c1ccccc1)[C@@H](CO)N2C(=O)CC1CC1,17.3% [at 21 µM]
8,COc1ccc(S(=O)(=O)N2CCC3(CC2)CN(Cc2ccncc2)[C@H](CO)c2[nH]c4cc(OC)ccc4c23)cc1,-18.8%
9,COc1cccc(-c2ccc3c(c2)[C@H]2[C@H](CCN2C(=O)C2CCCCC2)[C@@H](CO)N3)c1,-20.9%
10,C[C@@H]1CN([C@@H](C)CO)C(=O)c2cccc(NC(=O)c3nc4ccccc4s3)c2O[C@H]1CN(C)C(=O)NC1CCCCC1,-10%
11,N#C[C@@H]1[C@H](c2ccc(-c3cccc(F)c3)cc2)[C@@H](CO)N1C(=O)NC1CCCC1,-2.38%
12,OC[C@H]1[C@@H](c2ccc(-c3cccnc3)cc2)[C@@H]2CN(CC3CC3)CCCCN12,14.9%
13,N#C[C@@H]1[C@H](c2ccc(-c3cccc(F)c3)cc2)[C@H](CO)N1C(=O)NC1CCCC1,-17%
14,OC[C@H]1[C@@H](c2ccc(-c3cccnc3)cc2)[C@H]2CN(CC3CC3)CCCCN21,26.9%
15,OC[C@@H]1Nc2ccc(C3=CCCCC3)cc2[C@@H]2[C@H]1CCN2Cc1nccs1,-8.83%
16,C[C@H]1CN([C@@H](C)CO)C(=O)c2c(c3ccccc3n2C)-c2ccccc2CO[C@@H]1CN(C)Cc1ccc(Oc2ccccc2)cc1,-45.3%
17,C[C@@H]1CN([C@@H](C)CO)C(=O)c2c(c3ccccc3n2C)-c2ccccc2CO[C@@H]1CN(C)C(=O)c1cc(Cl)cc(Cl)c1,-16.3%
18,C[C@@H]1CN([C@@H](C)CO)C(=O)c2c(c3ccccc3n2C)-c2ccccc2CO[C@H]1CN(C)Cc1ccc(Cl)c(Cl)c1,3.18% [at 21 µM]
19,C[C@@H]1CN([C@@H](C)CO)C(=O)c2c(c3ccccc3n2C)-c2ccccc2CO[C@@H]1CN(C)Cc1ccc(Oc2ccccc2)cc1,-14%
20,C[C@@H]1CN([C@H](C)CO)S(=O)(=O)c2ccc(-c3cccc(C(=O)N(C)C)c3)cc2O[C@H]1CN(C)Cc1ccc2c(c1)OCO2,0.311%
21,COCC#Cc1ccc(CC[C@H]2O[C@H]3CC[C@H](CO)O[C@H]3C[C@@H]2n2cc(C3CC3)nn2)cc1,1.23%
22,COc1cccc(NC(=O)N2CC(=O)N3[C@H](CO)[C@@H](c4ccc(C#CCC5CCCC5)cc4)[C@H]3C2)c1,-4.34%
23,COc1ccc2c3c(n(C)c2c1)[C@H](CO)N(C(=O)Nc1ccc(F)cc1)CC31CCN(Cc2cccnc2)CC1,-0.659%

row,Compound,"activity change, negative = cytotoxicity"
1,Cc1ccc(-c2ccc([C@H]3[C@@H](CO)N4C(=O)CN(C(=O)Nc5cccc(F)c5)C[C@H]34)cc2)cc1,2.67%
2,COc1cccc(C#Cc2ccc([C@H]3[C@@H](CO)N4C(=O)CN(C(=O)Cc5ccccc5)C[C@H]34)cc2)c1,3.61%
3,C[C@H]1CN([C@@H](C)CO)C(=O)c2c(c3ccccc3n2C)-c2ccccc2CO[C@H]1CN(C)C(=O)c1cc(Cl)cc(Cl)c1,4.79% [at 21 µM]
4,CCS(=O)(=O)N1CCC2(CC1)CN(Cc1cc(F)ccc1F)[C@H](CO)c1c2c2ccc(OC)cc2n1C,8.03%
5,CCCNC(=O)Nc1ccc2c(c1)OC[C@@H](C)N(CC1CCCC1)C[C@@H](C)[C@H](OC)CN(C)C2=O,-23.9%
6,COc1ccc2c3c([nH]c2c1)[C@H](CO)N(Cc1ccccc1OC)CC31CCN(S(=O)(=O)c2ccccc2)CC1,-3.09%
7,COc1ccc2c3c([nH]c2c1)[C@H](CO)N(C(=O)C1CCOCC1)CC31CCN(Cc2nccs2)CC1,-9.73%
8,O=C(C[C@H]1C[C@@H]2c3cc(NS(=O)(=O)c4ccc(F)cc4)ccc3O[C@@H]2[C@@H](CO)O1)N1CCc2ccccc2C1,-5.93%
9,O=C(c1ccccc1F)N1CC(=O)N2[C@H](C1)[C@@H](c1ccc(-c3cccnc3)cc1)[C@@H]2CO,-10.1%
10,N#C[C@@H]1[C@@H](c2ccccc2C2=CCCC2)[C@H](CO)N1C(=O)C1CC1,-21.1% [at 18 µM]
11,O=C(Nc1cccc(F)c1)N1CCCCN2[C@H](CO)[C@H](c3ccc(C#Cc4ccccc4)cc3)[C@@H]2C1,0.219%
12,O=C(Nc1ccccc1)N1CCCCN2[C@@H](CO)[C@H](c3ccc(C#Cc4cccnc4)cc3)[C@@H]2C1,16.9%
13,O=C(Nc1ccccc1)N1CCCCN2[C@H](CO)[C@H](c3ccc(C#Cc4ccccc4)cc3)[C@@H]2C1,15%
14,O=C(Nc1cccc(F)c1)N1CCCCN2[C@@H](CO)[C@H](c3ccc(C#Cc4cccnc4)cc3)[C@@H]2C1,-13.2%
15,COc1ccc(NC(=O)N2CCCCN3[C@@H](CO)[C@H](c4ccc(C#Cc5ccccn5)cc4)[C@@H]3C2)cc1,15.3%
16,COc1ccc(NC(=O)N2CCCCN3[C@H](CO)[C@H](c4ccc(C#CCC(C)C)cc4)[C@@H]3C2)cc1,11.6%
17,COc1ccc(C#Cc2ccc3c(c2)[C@H]2[C@H](CCN2C(=O)c2ccccn2)[C@@H](CO)N3)cc1,-7.07%
18,COc1ccc(NC(=O)N2CCC3(CC2)CN(C(=O)C2CCC2)[C@H](CO)c2c3c3ccc(OC)cc3n2C)cc1,-1.36%
19,C[C@@H]1CN([C@H](C)CO)C(=O)c2c(c3ccccc3n2C)-c2ccccc2CO[C@H]1CN(C)S(=O)(=O)c1ccc(C(F)(F)F)cc1,18%
20,C[C@@H]1CN([C@@H](C)CO)C(=O)c2c(c3ccccc3n2C)-c2ccccc2CO[C@H]1CN(C)C(=O)Cc1ccccc1,-7.33%
21,CCC(=O)N1CC2(C1)[C@@H](c1ccc(-c3cccc(OC)c3)cc1)[C@@H](CO)N2C(C)=O,-16.1%
22,CO[C@H]1CN(C)C(=O)c2cc(NC(=O)C3CC3)ccc2OC[C@H](C)N(Cc2cc(F)ccc2F)C[C@@H]1C,32%
23,COc1ccc(S(=O)(=O)Nc2ccc3c(c2)CC(=O)N([C@@H](C)CO)C[C@H](C)[C@H](CN(C)S(=O)(=O)c2ccc(C)cc2)O3)cc1,7.4%

row,Compound,"activity change, negative = cytotoxicity"
1,Cc1ccc(S(=O)(=O)N(C)C[C@H]2OCc3ccccc3-c3c(n(C)c4ccccc34)C(=O)N([C@@H](C)CO)C[C@H]2C)cc1,-5.12% [at 21 µM]
2,COc1ccc(NC(=O)N2CCCCN3[C@H](CO)[C@H](c4ccc(C#Cc5ccccc5)cc4)[C@@H]3C2)cc1,-6.2%
3,COc1ccc(C#Cc2ccc([C@H]3[C@H]4CN(C(=O)Nc5ccccc5)CCCCN4[C@H]3CO)cc2)cc1,0.362%
4,COc1ccc(NC(=O)Nc2ccc3c(c2)[C@H]2C[C@H](CC(=O)N4CCc5ccccc5C4)O[C@H](CO)[C@H]2O3)cc1,17.4%
5,COc1ccccc1-c1cccc(-c2nc(C(=O)Nc3nccs3)cc3c2[C@H](CCO)N(C(=O)CC2CC2)C3)c1,30.2%
6,CO[C@H]1CN(C)C(=O)c2cc(NS(=O)(=O)c3ccccc3C)ccc2OC[C@H](C)N(C)C[C@H]1C,-7.94%
7,CC(C)(O)C#Cc1ccc([C@H]2[C@H](CO)N3CCCCN(C(=O)c4ccc(F)cc4)C[C@@H]23)cc1,21.6%
8,COc1ccc2c3c(n(C)c2c1)[C@H](CO)N(CC1CC1)CC31CN(C(=O)c2ccc3c(c2)OCO3)C1,1.85%
9,CO[C@@H]1CN(C)C(=O)c2ccc(NC(=O)C3CCC3)cc2OC[C@@H](C)N(CC2CCCCC2)C[C@H]1C,-6.63%
10,CO[C@@H]1CN(C)C(=O)c2cc(NC(=O)c3ccccc3F)ccc2OC[C@H](C)N(C(=O)c2ccccc2F)C[C@@H]1C,14.7%
11,C[C@H](CO)N1C[C@H](C)[C@@H](CN(C)C(=O)Nc2cccc3ccccc23)Oc2ccc(NC(=O)Cc3cn(C)c4ccccc34)cc2C1=O,-4.27%
12,C[C@H](CO)N1C[C@H](C)[C@@H](CN(C)S(=O)(=O)c2ccc(C(F)(F)F)cc2)OCc2ccccc2-c2c(n(C)c3ccccc23)C1=O,0.059% [at 21 µM]
13,N#C[C@@H]1[C@H](c2ccccc2-c2cccc(F)c2)[C@@H](CO)N1C(=O)C1CCCC1,17.6%
14,CC(C)(C)[S@@](=O)N1Cc2cc(C(=O)N[C@@H]3CCN(Cc4ccccc4)C3)nc(-c3cccc(-c4cccnc4)c3)c2[C@H]1CCO,22.2%
15,COCc1cn([C@@H]2C[C@@H]3O[C@H](CO)CC[C@@H]3O[C@@H]2CCc2ccc(-c3ccc(OC)cc3)cc2)nn1,-7.81%
16,CCCNC(=O)Nc1ccc2c(c1)C(=O)N(C)C[C@@H](OC)[C@H](C)CN(C(=O)C1CCOCC1)[C@@H](C)CO2,14.2%
17,COc1ccc(NC(=O)N(C)C[C@@H]2Oc3cc(-c4ccc(C)cc4)ccc3S(=O)(=O)N([C@H](C)CO)C[C@@H]2C)cc1,-9.12%
18,C[C@H]1CN([C@@H](C)CO)S(=O)(=O)c2ccc(C#Cc3ccccc3)cc2O[C@@H]1CN(C)S(=O)(=O)c1cn(C)cn1,-20.3%
19,COc1cccc(CN2CCCCN3[C@H](CO)[C@@H](c4ccc(C#Cc5cccnc5)cc4)[C@@H]3C2)c1,-16.5%
20,COc1ccc(NC(=O)N2CCCCN3[C@H](CO)[C@H](c4ccc(C#Cc5ccccn5)cc4)[C@@H]3C2)cc1,-5.37%
21,O=C(Nc1ccccc1)N1CCCCN2[C@H](CO)[C@H](c3ccc(C#Cc4cccnc4)cc3)[C@@H]2C1,-11.5%
